Data on 14 compounds can be found in ChEMBL document CHEMBL1157539, “Thousands of chemical starting points for antimalarial lead identification” (Nature, 2010).

This assay deals with Plasmodium falciparum. Kind of assay: GSK_TCMDC: Inhibition of Plasmodium falciparum 3D7 in whole red blood cells, using parasite LDH activity as an index of growth. Test compounds present at 2uM. The assay is classed as functional.
Broadly, the Inhibition is the relative decrease from the control value, in per cent. Read a high Inhibition as a strong effect. Take `CN1CCN(c2ncnc3ccc(NC(=O)Nc4ccc(Cl)c(Cl)c4)cc23)CC1`: the Inhibition is listed as 100%. The compound `O=C(NCc1ccc(Cl)c(Cl)c1)c1ccc(-c2nc3ccc(Cl)cc3[nH]2)cc1` had an Inhibition of 96%. In the case of `C[C@H](Cc1ccc(CCc2ccc(C[C@@H](C)NC[C@H](O)c3cccc(Cl)c3)cc2)cc1)NC[C@H](O)c1cccc(Cl)c1.Cl`, the Inhibition worked out at 95%. In the case of `Cl.O=C(Nc1ccc2c(c1)CCN(C1CCC1)CC2)c1ccc(-c2cn3ccccc3n2)cc1`, the Inhibition is reported as 100%. Compound `CCCC(C)NC[C@@H](O)[C@H](Cc1ccccc1)NC(=O)c1cc(NCC)cc(N2CCCCS2(=O)=O)c1.Cl` (some centres undefined) showed an Inhibition of 100%. With `CC1CCN(Cc2c(O)ccc3c(CN4CCC(C)CC4)c(O)ccc23)CC1.Cl`, the Inhibition was found to be 100%.

In turn, `COc1cc(Cc2cnc(N)nc2N)cc(OCCCCCCN)c1OC.Cl` displayed an Inhibition of 96%. `CC1CCC(C(C)C)C(OC(=O)CSc2nnc3c(n2)[nH]c2ccccc23)C1` (centres undefined) showed an Inhibition of 88%. The figure for `CCN(CC)CCCCCNc1c2ccc(Cl)cc2nc2ccc(OC)cc12.Cl` is 99%. Compound `Cl.Nc1nc(N)c2c(ccc3nn(S(=O)(=O)N4CCCC4)cc32)n1` had an Inhibition of 95%.

On to `Cc1cc2c3c(N)nc(N)nc3ccc2n1C`, for which the Inhibition came to 95%. Compound `Cc1ccc(Nc2nc(N)c3ccccc3n2)cc1.Cl` yielded an Inhibition of 94%. As for `CC(C)(C)CCN1CCC(CNC(=O)c2cc(-c3cccc(C(F)(F)F)c3)cs2)C1.O=C(O)C(F)(F)F` (centres undefined), the figure is 93%; as for `CC(C)[C@@H](C(=O)NCc1cccc(C(F)(F)F)c1)N1C(=O)CCC1C(=O)Nc1ccc([N+](=O)[O-])cc1` (some centres undefined), 94%.
